PubChem BioAssay AID761 (NMMLSC, 2007)
About 400 (0.21%) of roughly 190,000 compounds were called active. Roughly 2% stayed inconclusive and do not appear here.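 How the source made its calls: active means percent activity GTP binding at least 20 points away from the 100% baseline, either down as inhibitor or up as activator; inconclusive means compound flagged as likely green fluorescent from well-wide comparison; inactive means the rest.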 This excerpt belongs to a sample that is enriched for actives.

molecular target: Cell division control protein 42 homolog (Homo sapiens) (UniProt P60953); experiment: modulators of GTP binding to wildtype Cdc42, primary screen, biochemical, multiplex bead flow cytometry, Bodipy-GTP (AID 761); details: GST-Cdc42 beads, at 10 µM, actives lie on both sides;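 further: median bead fluorescence of bound Bodipy-FL-GTP at 100 nM; 0% = excess unlabeled GTP control and 100% = no compound control; below 100% means less GTP binding so inhibitor and above means activator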
Sequence (P60953 whole entry, looked up): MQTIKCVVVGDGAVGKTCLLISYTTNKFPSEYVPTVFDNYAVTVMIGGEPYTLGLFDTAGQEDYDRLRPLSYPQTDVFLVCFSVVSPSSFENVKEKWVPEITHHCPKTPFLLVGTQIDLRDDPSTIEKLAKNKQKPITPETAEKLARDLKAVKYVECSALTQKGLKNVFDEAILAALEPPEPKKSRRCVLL

Percent activity (GTP binding), active:
O=C(OCC1O[C@@H](OC(=O)c2cc(O)c(O)c(O)c2)[C@@H](OC(=O)c2cc(O)c(O)c(O)c2)[C@@H](OC(=O)c2cc(O)c(O)c(O)c2)[C@@H]1OC(=O)c1cc(O)c(O)c(O)c1)c1cc(O)c(O)c(O)c1 (stereo partly specified) 79%

Percent activity (GTP binding), inactive:
Cc1nccc(-c2ccc(-n3c(C)ccc3C)cc2)n1 93%, O=C(NCC(O)c1ccc([N+](=O)[O-])cc1)C1CCCCC1 (stereo unspecified) 97%, COc1ccc(C(=O)C2CCCN(C(=O)c3cc4nc(C)cc(C)n4n3)C2)cc1F (stereo unspecified) 99%, O=C(CCN1CCN(C/C=C/c2ccccc2)CC1)Nc1cccc(F)c1 98%, COc1ccccc1CNC(=O)c1cc(=O)c2ccccc2o1 96%, Cc1cccc(NC(=O)CSc2nc3[nH]ncc3c(=O)[nH]2)c1 97%, COCCN(CCOC)S(=O)(=O)c1ccc(C(=O)Nc2nc3c(s2)CCc2ccccc2-3)cc1 107%, O=C(Nc1ccc([N+](=O)[O-])cc1)C1CC12CCC2 (stereo unspecified) 96%, Cn1c(N)c(C(=O)COC(=O)/C=C/c2ccc(OC(F)F)cc2)c(=O)n(C)c1=O 94%, CC(=O)c1cc(C#N)c(N2CC(C)OC(C)C2)nc1C (stereo unspecified) 98%, CCNC(=O)COC(=O)CCNC(=O)c1cccc(C)c1 102%, C=CCc1ccc(OCC(O)CN2CCN(Cc3ccccc3)CC2)c(OC)c1 (stereo unspecified) 94%, NC(=O)COc1ccc(NC(=O)c2ccccc2-c2ccccc2)cc1 92%, CCC1(CC)NC(=O)N(CC(=O)OCC(=O)NC(=O)c2ccccc2)C1=O 101%, Cc1cc(C)n(-c2ccc(C(=O)O)cc2[N+](=O)[O-])n1 98%, CCOC(=O)c1ccccc1NC(=S)N1CCC(C(N)=O)CC1 97%, N/C(=N\OC(=O)c1ccc([N+](=O)[O-])cc1)c1ccccn1 96%, CN(c1ccccc1)S(=O)(=O)c1ccc(Cl)c(C(=O)OCC(=O)N2CCOCC2)c1 96%, Fc1cccc(Cc2noc(CN3CCN(c4cnccn4)CC3)n2)c1 101%, Cc1ccccc1CN1C[C@@H]2C[C@@H](c3ccc4nsnc4c3)N3CCC[C@@]23C1=O 101%, CC(C)(C)c1ccc(/C=C2\SC(=O)N=C2N)cc1 96%, CCN(CC)Cc1nc2sc(C)c(C)c2c(=O)[nH]1 94%, COc1ccc(Cl)cc1NC(=O)NC(C)C(C)(C)C (stereo unspecified) 101%, COc1ccc(C(=O)Nc2ccc(NC(=O)C(C)C)nc2)cc1 93%, C=CCn1c(CCNC(=O)c2ccccc2F)nnc1SCC(=O)Nc1ccc(OC)cc1 96%
